# Inconclusive results are not listed. Where a call stands in place of a potency, no number is given. Activity calls are given as the source filed them. Unless noted, the call rests on the fitted dose curve.
# Experiments:
# [1] = target: Peroxisome proliferator-activated receptor delta (Homo sapiens) (UniProt Q03181); assay: qHTS assay for small molecule agonists of peroxisome proliferator-activated receptor delta signaling (AID 588534)
# Outline: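 Fluorescence from CCF4 substrate cleavage by beta-lactamase reporter, read 2 hrs at RT, measured agonist activity. Compounds were tested with 18 hrs exposure at 37 C. Concentration-response data fitted to Hill equation.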
# [2] = qHTS assay for small molecule antagonists of peroxisome proliferator-activated receptor delta signaling (AID 588535; active means well fitted inhibition curve with a large enough effect in the signal ratio, with a control signal flat, not every such curve was filed as active; the % refers to the signal ratio;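 on max response: cells co-treated with a PPAR-delta agonist as stimulator during compound exposure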); conditions: HEK293T PPARd-UAS-bla, beta-lactamase FRET ratio, 18 h; 460 nm channel
# Outline: (§1)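 HEK293T PPAR-delta-UAS-bla cells, 4000/well, 2% charcoal/dextran FBS; 5 h 37 C; cpd titration; 18 h 37 C; CCF4 2 h RT; FI 460/530 nm; Hill fit → IC50, efficacy.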
# [3] = target: Peroxisome proliferator-activated receptor gamma (Homo sapiens) (UniProt P37231); assay: qHTS assay for small molecule agonists of peroxisome proliferator-activated receptor gamma signaling (AID 588536; active means well fitted curve in the direction sought with a large enough effect in the signal ratio, with a control signal flat, not every such curve was filed as active; the % refers to the signal ratio)
# Outline: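 PPAR-gamma-UAS-bla HEK293 cells in medium with 1% charcoal/dextran-treated FBS were exposed to compounds for 16 h at 37 C. Beta-lactamase activity was read with CCF4 substrate (405 nm excitation, 460/530 nm emission).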
# [4] = target: Peroxisome proliferator-activated receptor gamma (Homo sapiens) (UniProt P37231); assay: qHTS assay for small molecule antagonists of peroxisome proliferator-activated receptor gamma signaling (AID 588537; active means well fitted inhibition curve with a large enough effect in the signal ratio, with a control signal flat, not every such curve was filed as active; the % refers to the signal ratio;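 further: reporter cells co-stimulated with 50 nM rosiglitazone agonist during compound treatment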)
# Outline: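 Antagonist mode, beta-lactamase reporter in HEK293; charcoal/dextran FBS 1%; 3000 cells/well, 37 C 6-6.5 h; cpd titration + rosiglitazone 50 nM final, 16 h 37 C; CCF4, 2 h RT; 460/530 nm; Hill fit → IC50, efficacy.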
# [5] = qHTS assay for small molecule agonists of retinoid X receptor alpha signaling (AID 588544); conditions: HEK293T RXRa-UAS-bla, beta-lactamase reporter, 18 h; 530 nm emission
# [6] = target: Retinoic acid receptor RXR-alpha (Homo sapiens) (UniProt P19793); assay: as above
# [7] = target: Thyroid hormone receptor beta (Homo sapiens) (UniProt P10828); assay: qHTS assay for small molecule agonists of thyroid hormone receptor beta signaling (AID 588545)
# Outline: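 In this cell-based screen, titrated compounds act on HEK 293 cells held in medium with 2% charcoal/dextran FBS, NEAA and pyruvate for 18 hrs at 37 C. Responses are expressed relative to T3 (10 nM) as 100% and basal DMSO as 0%.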
# [8] = target: Thyroid hormone receptor beta (Homo sapiens) (UniProt P10828); assay: qHTS assay for small molecule antagonists of thyroid hormone receptor beta signaling (AID 588547; active means well fitted inhibition curve with a large enough effect in the signal ratio, with a control signal flat, not every such curve was filed as active; the % refers to the signal ratio;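 further: cells stimulated with 0.4 nM T3 agonist during compound exposure; series mostly up to about 77 µM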); conditions: TR-UAS-bla HEK293, beta-lactamase ratio, antagonist mode, 18 h
# Outline: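 Inhibition of T3-driven (0.4nM final) beta-lactamase reporter activity was measured over 0.59 nM to 92 uM compound after 18 h at 37 C. The cells were GripTite HEK293 TR-UAS-bla in charcoal/dextran-stripped serum, with CCF4 ratio read-out and IC50 from Hill fits.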
# [9] = qHTS assay for small molecule agonists of the antioxidant response element (ARE) signaling pathway (AID 651741; active means well fitted activation curve with a large enough effect in the signal ratio; the % refers to the signal ratio; further: potency means the concentration at half of the fitted maximal effect)
# Outline: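 Quantitative HTS in HepG2 cells stably expressing an ARE-beta-lactamase reporter; 16 h compound exposure at 37 C, followed by 2 h room-temperature incubation with LiveBLAzer B/G FRET substrate and fluorescence measurement.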
# [10] = qHTS assay for small molecule activators of the p53 signaling pathway (AID 651743; active means well fitted activation curve with a large enough effect in the signal ratio, not every such curve was filed as active; the % refers to the signal ratio; further: series mostly up to about 92 µM); conditions: HCT-116 p53RE-bla, beta-lactamase FRET ratio, 16 h; activation: stronger effect = higher value
# Outline: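 Read-out is fluorescence intensity from the LiveBLAzer B/G FRET substrate, added for 2 hours at room temperature after HCT-116 p53RE-bla cells had been incubated with compounds for 16 hours at 37 C.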
# [11] = qHTS assay for environmental chemicals that activate the Aryl hydrocarbon Receptor (AhR) signaling pathway (AID 651777; active means well fitted curve in the direction sought with a large enough effect; an effect the other way counts as inactive or inconclusive; further: nearly all actives have a fitted effect of over 15% in size); conditions: 1A2-DRE human hepatoma cells, luciferase, 24 h; activation: stronger effect = higher value
# Outline: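 1A2-DRE human hepatoma reporter line; 1,200 cells/well; cmpd or DMSO 24 h, 37 C/5% CO2; One-Glo 30 min RT; luciferase lum.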
# [12] = target: Peroxisome proliferator-activated receptor alpha (Homo sapiens) (UniProt Q07869); assay: qHTS assay for small molecule agonists of the peroxisome proliferator-activated receptor alpha (PPARalpha) signaling pathway (AID 651778; active means well fitted curve in the direction sought with a large enough effect; an effect the other way counts as inactive or inconclusive); conditions: PathHunter PPARalpha complementation, chemiluminescence, 6 h; max response: stronger effect = higher value
# Outline: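 Chemiluminescence from complemented enzyme reported PPARalpha activation in cells after 6 hr of compound treatment at 37 C. The detection reagent was incubated for 60 min at room temperature, and compounds were scored as agonists.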
# [13] = qHTS assay for small molecule agonists of the antioxidant response element (ARE) signaling pathway measured by Nrf2-dependant transcriptional activity (AID 720636; active means well fitted curve in the direction sought with a large enough effect in the repeat runs; an effect the other way counts as inactive or inconclusive;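 further: HepG2 cells with an ARE-driven luciferase reporter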)
# Outline: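 Cells: ARE-luc HepG2 with Nrf2-responsive luciferase. Medium contained 1% dialyzed FBS. Compound exposure lasted 16 hr at 37 C and 5% CO2, followed by ONE-Glo luciferase detection.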
# [14] = qHTS assay for small molecule agonists of the antioxidant response element (ARE) signaling pathway measured by Nrf2-dependant transcriptional activity - cell viability counter screen (AID 720653; active means well fitted curve in the direction sought with a large enough effect in the repeat runs; an effect the other way counts as inactive or inconclusive); conditions: ARE-bla HepG2 viability, CellTiter-Glo ATP luminescence, 16 h; max response: stronger effect = lower value
# Outline: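 Cytotoxicity counter screen: intracellular ATP quantified by CellTiter-Glo luminescence in the same ARE-bla HepG2 plates, after 16 h compound exposure and a 2 h beta-lactamase substrate step.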
# [15] = qHTS assay for cell viability of HEK293 cells (AID 743288; active means well fitted curve in the direction sought with a large enough effect; an effect the other way counts as inactive or inconclusive; further: nearly all actives have a fitted effect of over 50% in size); conditions: ATP luminescence (CellTiter-Glo), 18 h; max response: stronger effect = lower value
# Outline: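 Parental HEK293 cells were seeded at 2,000 cells/well, rested at least 5 h at 37 C, then exposed to compounds in DMSO for 18 h at 37 C. Viability was read as ATP-dependent luciferase luminescence after 30 min at room temperature.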
# [16] = qHTS assay for cell viability of the p53RE-bla HCT-116 cell line (AID 743292; active means well fitted curve in the direction sought with a large enough effect; an effect the other way counts as inactive or inconclusive; further: nearly all actives have a fitted effect of over 55% in size)
# Outline: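 HCT-116 p53RE-bla cells seeded 4,000/well; 5 h at 37 C; compound (DMSO) added; 16 h at 37 C; CellTiter-Glo added, 30 min RT; luminescence read.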
# [17] = target: Vitamin D3 receptor (Homo sapiens) (UniProt P11473); assay: qHTS assay for small molecule agonists of vitamin D receptor signaling (AID 588543)
# Outline: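 GeneBLAzer VDR-UAS-bla HEK293T cells in 2% charcoal-stripped FBS medium were dosed with compound titrations for 16 h at 37 °C; CCF4 β-lactamase readout (405 nm ex, 460/530 nm em). EC50 and efficacy from Hill fits, normalized to 50 nM calcitriol (100%) and DMSO (0%).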
# [18] = qHTS assay for small molecule antagonists of retinoid X receptor alpha signaling (AID 588546; active means well fitted inhibition curve with a large enough effect in the signal ratio, with a control signal flat, not every such curve was filed as active; the % refers to the signal ratio;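 further: cells stimulated with 9-cis-retinoic acid as agonist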); conditions: HEK293T RXRa-UAS-bla, beta-lactamase ratio, antagonist mode; measured here: W530 green channel, cytotoxicity proxy
# Outline: (§2)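 Beta-lactamase reporter inhibition, read as CCF4 fluorescence ratio (ex 405, em 460/530 nm) after 2 h at RT. HEK293T UAS-bla cells, 2500/well, were stimulated with 9-cis-RA at 500 or 100 nM final alongside test compound for 18 h at 37 C.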
# [19] = target: Retinoic acid receptor RXR-alpha (Homo sapiens) (UniProt P19793); assay: as above; conditions: HEK293T RXRa-UAS-bla, beta-lactamase ratio, antagonist mode
# Outline: as §2
# [20] = target: Nuclear receptor subfamily 1 group I member 2 (Rattus norvegicus) (UniProt Q9R1A7); assay: qHTS assay for small molecule activators of the rat pregnane X receptor (rPXR) signaling pathway (AID 651751; call rule not given here); conditions: rPXR reporter cells, luciferase (One-Glo), 24 h
# [21] = qHTS assay for small molecule activators of the human pregnane X receptor (PXR) signaling pathway (AID 720659; call rule not given here)
# [22] = target: Vitamin D3 receptor (Homo sapiens) (UniProt P11473); assay: qHTS assay for small molecule antagonists of vitamin D receptor signaling (AID 588541);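 further: receptor activated by calcitriol during compound treatment; series mostly up to about 77 µM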
# Outline: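 Antagonist-mode beta-lactamase reporter assay: HEK293T VDR-UAS-bla cells were exposed to titrated compound alongside 1-alpha,25-dihydroxyvitamin D3 at 3 nM final for 16 h. Values were normalized to the 50 nM agonist control and DMSO basal, with IC50 and efficacy from Hill equation fits.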
# [23] = qHTS assay for small molecule activators of the nuclear factor-kappa B (NF-kB) signaling pathway (AID 651749; active means well fitted activation curve with a large enough effect in the signal ratio; the % refers to the signal ratio; further: series mostly up to about 77 µM); conditions: NF-kB-bla ME-180 cells, beta-lactamase FRET ratio, 16 h; activation: stronger effect = higher value
# Outline: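 Readout: beta-lactamase reporter driven by an NF-kB response element, detected fluorescently as loss of FRET. Cells were the ME-180 line, treated 16 hr at 37C with pin-transferred compound.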
# [24] = target: Peroxisome proliferator-activated receptor delta (Homo sapiens) (UniProt Q03181); assay: qHTS assay for small molecule antagonists of peroxisome proliferator-activated receptor delta signaling (AID 588535);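 on max response: cells co-treated with a PPAR-delta agonist as stimulator during compound exposure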
# Outline: as §1
# Chain of Vitamin D3 receptor (Homo sapiens) (P11473 whole entry, looked up): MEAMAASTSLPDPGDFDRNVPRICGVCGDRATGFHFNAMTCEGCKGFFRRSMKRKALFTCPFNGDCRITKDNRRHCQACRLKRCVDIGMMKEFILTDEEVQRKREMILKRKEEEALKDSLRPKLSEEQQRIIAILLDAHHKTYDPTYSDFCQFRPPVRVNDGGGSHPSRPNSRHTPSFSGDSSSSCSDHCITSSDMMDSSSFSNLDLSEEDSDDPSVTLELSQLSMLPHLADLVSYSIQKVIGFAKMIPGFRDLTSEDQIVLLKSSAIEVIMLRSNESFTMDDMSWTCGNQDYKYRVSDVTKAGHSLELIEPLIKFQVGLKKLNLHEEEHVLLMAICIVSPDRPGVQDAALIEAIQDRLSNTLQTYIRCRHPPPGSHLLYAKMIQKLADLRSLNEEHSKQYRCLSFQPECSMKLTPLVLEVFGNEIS
# Chain of Peroxisome proliferator-activated receptor gamma (Homo sapiens) (P37231 whole entry, looked up): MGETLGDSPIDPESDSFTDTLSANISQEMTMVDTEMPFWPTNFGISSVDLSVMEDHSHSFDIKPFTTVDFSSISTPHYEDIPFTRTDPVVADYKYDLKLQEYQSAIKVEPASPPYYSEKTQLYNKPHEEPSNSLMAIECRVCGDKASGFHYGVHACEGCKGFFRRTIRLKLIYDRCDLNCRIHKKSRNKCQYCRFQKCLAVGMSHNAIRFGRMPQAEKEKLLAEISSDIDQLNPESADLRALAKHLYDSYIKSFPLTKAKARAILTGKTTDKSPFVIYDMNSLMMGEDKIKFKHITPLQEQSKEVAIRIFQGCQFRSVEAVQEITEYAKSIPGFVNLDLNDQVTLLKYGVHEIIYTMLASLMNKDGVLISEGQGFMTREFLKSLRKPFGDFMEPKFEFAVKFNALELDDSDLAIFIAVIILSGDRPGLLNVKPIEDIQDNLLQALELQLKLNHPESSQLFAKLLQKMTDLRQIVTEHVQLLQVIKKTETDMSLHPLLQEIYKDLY
# Chain of Peroxisome proliferator-activated receptor alpha (Homo sapiens) (Q07869 whole entry, looked up): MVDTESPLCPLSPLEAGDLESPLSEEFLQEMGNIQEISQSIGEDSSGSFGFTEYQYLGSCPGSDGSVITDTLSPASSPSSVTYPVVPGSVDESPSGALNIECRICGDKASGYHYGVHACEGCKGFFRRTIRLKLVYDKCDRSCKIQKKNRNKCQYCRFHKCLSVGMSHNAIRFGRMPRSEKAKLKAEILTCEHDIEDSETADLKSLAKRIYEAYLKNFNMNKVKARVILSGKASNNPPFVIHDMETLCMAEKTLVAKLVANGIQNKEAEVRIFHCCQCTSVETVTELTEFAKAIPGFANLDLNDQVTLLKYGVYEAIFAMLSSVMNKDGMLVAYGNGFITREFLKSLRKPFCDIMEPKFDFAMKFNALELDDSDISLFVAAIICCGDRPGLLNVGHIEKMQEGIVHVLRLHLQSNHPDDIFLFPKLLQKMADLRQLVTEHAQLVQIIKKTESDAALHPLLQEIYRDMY
# Chain of Thyroid hormone receptor beta (Homo sapiens) (P10828 whole entry, looked up): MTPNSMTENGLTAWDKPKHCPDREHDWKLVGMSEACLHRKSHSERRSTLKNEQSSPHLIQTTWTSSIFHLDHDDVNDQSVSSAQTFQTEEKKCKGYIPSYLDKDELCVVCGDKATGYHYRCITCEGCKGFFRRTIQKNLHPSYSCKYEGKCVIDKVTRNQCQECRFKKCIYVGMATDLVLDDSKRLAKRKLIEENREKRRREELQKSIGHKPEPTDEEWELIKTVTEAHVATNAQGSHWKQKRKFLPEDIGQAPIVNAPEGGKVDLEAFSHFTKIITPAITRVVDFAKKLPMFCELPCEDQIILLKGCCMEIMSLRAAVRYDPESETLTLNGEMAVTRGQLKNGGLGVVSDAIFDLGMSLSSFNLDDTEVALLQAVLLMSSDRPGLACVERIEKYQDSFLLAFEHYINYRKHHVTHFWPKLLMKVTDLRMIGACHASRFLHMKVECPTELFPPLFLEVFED
# Chain of Retinoic acid receptor RXR-alpha (Homo sapiens) (P19793 whole entry, looked up): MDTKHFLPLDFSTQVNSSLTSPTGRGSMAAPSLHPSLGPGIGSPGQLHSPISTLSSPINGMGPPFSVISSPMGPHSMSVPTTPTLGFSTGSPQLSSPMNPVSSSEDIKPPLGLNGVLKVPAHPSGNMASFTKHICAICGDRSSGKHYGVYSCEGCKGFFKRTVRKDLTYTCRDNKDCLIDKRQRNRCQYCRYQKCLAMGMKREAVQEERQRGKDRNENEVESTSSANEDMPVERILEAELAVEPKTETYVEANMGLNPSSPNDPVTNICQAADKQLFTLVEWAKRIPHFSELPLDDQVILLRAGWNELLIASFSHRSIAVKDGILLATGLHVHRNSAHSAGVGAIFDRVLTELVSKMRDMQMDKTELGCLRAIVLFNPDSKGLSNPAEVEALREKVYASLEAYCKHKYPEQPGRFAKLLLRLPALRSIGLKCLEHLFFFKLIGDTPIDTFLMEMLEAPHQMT
# Chain of Nuclear receptor subfamily 1 group I member 2 (Rattus norvegicus) (Q9R1A7 whole entry, looked up): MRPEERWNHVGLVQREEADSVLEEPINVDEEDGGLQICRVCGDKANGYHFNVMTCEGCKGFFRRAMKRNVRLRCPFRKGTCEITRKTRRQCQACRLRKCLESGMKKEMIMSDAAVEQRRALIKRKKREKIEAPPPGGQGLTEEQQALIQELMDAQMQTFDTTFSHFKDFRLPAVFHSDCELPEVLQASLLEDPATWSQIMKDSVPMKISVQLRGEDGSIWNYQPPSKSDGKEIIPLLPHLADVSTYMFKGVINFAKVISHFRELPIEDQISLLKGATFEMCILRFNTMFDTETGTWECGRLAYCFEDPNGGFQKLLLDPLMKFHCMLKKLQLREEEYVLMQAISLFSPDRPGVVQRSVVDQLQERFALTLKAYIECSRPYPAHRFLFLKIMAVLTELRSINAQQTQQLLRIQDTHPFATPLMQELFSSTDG
# Chain of Peroxisome proliferator-activated receptor delta (Homo sapiens) (Q03181 whole entry, looked up): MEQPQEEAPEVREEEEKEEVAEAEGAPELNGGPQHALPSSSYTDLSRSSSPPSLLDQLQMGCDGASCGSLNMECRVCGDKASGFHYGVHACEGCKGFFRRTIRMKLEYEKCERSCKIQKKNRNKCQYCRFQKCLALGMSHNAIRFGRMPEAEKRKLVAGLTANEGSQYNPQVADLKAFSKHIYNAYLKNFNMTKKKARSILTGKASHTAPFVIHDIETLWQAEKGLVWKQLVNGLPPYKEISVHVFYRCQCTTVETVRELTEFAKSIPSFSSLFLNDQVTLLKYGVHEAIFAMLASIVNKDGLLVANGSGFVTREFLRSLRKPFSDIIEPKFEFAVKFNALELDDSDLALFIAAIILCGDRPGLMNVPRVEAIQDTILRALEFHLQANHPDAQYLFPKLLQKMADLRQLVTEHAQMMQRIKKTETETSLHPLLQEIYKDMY
compound,measurement,setting,value
OC/C(Br)=C(\Br)CO,outcome,[1],inactive
CCC(O)OCCCOC (centres undefined),outcome,[1],inactive
c1ccc(OCCOc2ccccc2)cc1,outcome,[1],inactive
CC(C)[C@H](C(=O)O[C@H](C#N)c1cccc(Oc2ccccc2)c1)c1ccc(Cl)cc1,outcome,[1],inactive
same,max response,[2],2%
same,Potency,[3],inactive
same,Potency,[4],inactive
same,max response,[5],-3.66%
same,Potency,[6],inactive
same,Potency,[7],inactive
same,activity change % (negative = inhibition),[8],-0.522% (inactive)
same,Potency,[9],61.1 µM (active)
same,activation,[10],-0.0449% (inactive)
same,activation,[11],0.849% (inactive)
same,max response,[12],0.0129% (inactive)
same,Potency,[13],inactive
same,max response,[14],6.41% (inactive)
same,max response,[15],-17.9% (inactive)
same,Potency,[16],inactive
Cc1ccccc1C=O,outcome,[1],inactive
OCCOCCOCCOCCO,outcome,[1],inactive
O=C1CCCCC1,outcome,[1],inactive
CC/C=C/C#N,outcome,[1],inactive
Cc1cc(Cl)ccc1N=CN(C)C,outcome,[1],inactive
same,Potency,[3],inactive
same,Potency,[4],inactive
same,outcome,[17],inactive
same,max response,[5],-2.15%
same,Potency,[6],inactive
same,max response,[18],-3.88%
same,max response,[19],-16.2% (inactive)
same,Potency,[9],inactive
same,activation,[10],0.7% (inactive)
same,activation,[11],1.22% (inactive)
same,max response,[12],-0.583% (inactive)
same,Potency,[13],inactive
same,max response,[14],-12.3% (inactive)
same,max response,[15],-10.1% (inactive)
same,Potency,[16],inactive
same,max response,[20],1.62% (inactive)
same,outcome,[21],inactive
NC(=O)Nc1nc2ccccc2[nH]1,outcome,[1],inactive
CC1=NNC(=O)N(/N=C/c2cccnc2)C1,outcome,[1],inactive
same,Potency,[3],inactive
same,Potency,[4],inactive
same,Potency,[22],inactive
same,outcome,[17],inactive
same,max response,[5],-7.06%
same,Potency,[6],inactive
same,max response,[18],-9.27%
same,max response,[19],-13.2% (inactive)
same,activity change % (negative = inhibition),[8],-22% (inactive)
same,Potency,[9],inactive
same,activation,[10],3.81% (inactive)
same,activation,[23],0.0556% (inactive)
same,activation,[11],-0.299% (inactive)
same,max response,[12],-0.256% (inactive)
same,Potency,[13],inactive
same,max response,[14],-9.52% (inactive)
same,max response,[15],-11.1% (inactive)
same,Potency,[16],inactive
same,max response,[20],-1.81% (inactive)
same,outcome,[21],inactive
Cc1cccc(C(=O)O)c1,outcome,[1],inactive
O=C(O)c1cc(Cl)cc(Cl)c1,outcome,[1],inactive
CCCCCCCCC,outcome,[1],inactive
CCC(C)(CC)c1cc(NC(=O)c2c(OC)cccc2OC)on1,outcome,[1],inactive
same,max response,[2],7.62%
same,Potency,[24],inactive
same,Potency,[3],inactive
same,Potency,[4],inactive
same,Potency,[22],inactive
same,outcome,[17],inactive
same,max response,[5],12.1%
same,Potency,[6],inactive
same,Potency,[7],inactive
same,max response,[18],5.81%
same,max response,[19],-17.5% (inactive)
same,activation,[23],-0.691% (inactive)
same,activation,[11],0.26% (inactive)
same,Potency,[13],inactive
same,max response,[14],10.3% (inactive)
same,max response,[15],-25.2% (inactive)
same,Potency,[16],inactive
CCCCC/C=C\C/C=C\CCCCCCCC(=O)OC,outcome,[1],inactive
CC(=O)c1ccccc1[N+](=O)[O-],outcome,[1],inactive
CCCCOC(=O)c1ccccc1,outcome,[1],inactive
CCCCCCCCCCCCN,outcome,[1],inactive
N#CN=C1SCCN1Cc1ccc(Cl)nc1,outcome,[1],inactive
same,max response,[2],8.04%
same,Potency,[24],inactive
same,Potency,[3],inactive
same,Potency,[4],inactive
same,max response,[5],6.15%
same,Potency,[6],inactive
same,Potency,[7],inactive
same,max response,[18],-7.22%
same,max response,[19],-3.64% (inactive)
same,activity change % (negative = inhibition),[8],-1.19% (inactive)
same,Potency,[9],inactive
same,activation,[10],1.82% (inactive)
same,activation,[23],-0.492% (inactive)
same,activation,[11],1.96% (inactive)
same,max response,[12],-1.13% (inactive)
same,Potency,[13],inactive
same,max response,[14],-4.44% (inactive)
same,max response,[15],1.43% (inactive)
same,Potency,[16],inactive
same,max response,[20],2.62% (inactive)

# Source: PubChem BioAssay (NCATS)
